The target of test [1] is ATP-dependent DNA helicase Q1 (Homo sapiens) (UniProt P46063). Nature of the test: qHTS Validation Assay for Inhibitors of RecQ-Like Dna Helicase 1 (RECQ1) (AID 2353). Further: potency means the concentration at half of the fitted maximal effect. An outline of the steps: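 RECQ1T1 50 nM; forked duplex (20 bp + 30-nt ss tails) 200 nM, ATP 2 mM final; pH 8.0, 2 mM MgCl2, 2.5 ug/ml poly(dI-dC); 15 min compound preincubation; discontinuous kinetic read over 2 h at RT.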
On the technique in general: qHTS replaces the single test concentration by a dilution series.

Test [2] deals with RecQ-like DNA helicase BLM (Homo sapiens) (UniProt P54132). Kind of test: qHTS Validation Assay for Inhibitors of Bloom's syndrome helicase (BLM) (AID 2364). Further: potency means the concentration at half of the fitted maximal effect. Put shortly: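 50 nM BLM preincubated 15 min at room temperature with compound in pH 8.0 Tris buffer containing 2.5 ug/ml poly(dI-dC); started with 200 nM TAMRA/BHQ-2 forked duplex and 2 mM ATP (final). Unwinding read as TAMRA fluorescence increase, two reads 2 h apart.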

Test [3] can be described thus: Cytometric Cell-Based qHTS for Inhibitors of the mTORC1 Signaling Pathway in MEF (Tsc2-/-, p53-/-) Cells (AID 2660).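 Further: percent of cells above a phospho-rpS6 to PI ratio cutoff in each well; plate controls were DMSO for no effect and rapamycin for full effect.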 Put shortly: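 Tsc2-/-, p53-/- MEFs (empty vector) exposed to compound 24 h at 37 C, fixed, stained with Alexa-488 anti-phospho-rpS6 Ser235/236 and propidium iodide. Acumen laser scanning; phospho-S6/PI ratio thresholded against 7.5 nM rapamycin, reported as % positive cells.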

A short description of test [4]: High Content Imaging Cell-Based qHTS for Inhibitors of the mTORC1 Signaling Pathway in MEF (Tsc2-/-, p53-/-) Cells (AID 2666).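 Further: percent of cells scored positive for phospho-rpS6 Ser235/236 immunostaining by imaging.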 Conditions: at 38.3 µM (top of the series). An outline of the steps: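 MEF Tsc2-/- p53-/- (empty vector), DMEM/10% FBS; cpd 24 h 37 °C; PFA fix, Alexa-488 p-rpS6 S235/236 Ab, Hoechst; imaged; rapamycin-defined inhibition; % positive cells/well.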

Test [5] can be described thus: High Content Imaging Cell-Based qHTS for Inhibitors of the mTORC1 Signaling Pathway in MEF Cells (AID 2667).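 Further: Tsc2-/- p53-/- MEFs stably re-expressing wild-type Tsc2 exposed 24 h; plate controls were DMSO wells for no effect and rapamycin control wells for full effect.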 Put shortly: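 Read-out is the share of phospho-rpS6-positive cells per well, from Hoechst-normalized Alexa-488 Ser235/236 staining imaged on IN Cell. Cells: WT Tsc2-expressing Tsc2-/-, p53-/- MEFs exposed to compound for 24 hrs.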
Test [6] is described as follows: Cytometry Cell-Based qHTS for Inhibitors of the mTORC1 Signaling Pathway in MEF cells (AID 2668).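 Further: Tsc2-/- p53-/- mouse embryonic fibroblasts stably re-expressing wild-type Tsc2; percent cells positive for phospho-rpS6 Ser235/236 relative to propidium iodide stain; plate controls were DMSO wells for no effect and 7.5 nM rapamycin control wells for full effect.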 Put shortly: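 Tsc2-/-, p53-/- MEFs re-expressing WT Tsc2; cpd 24 hrs, 37 degree Celsius; PFA fix, Alexa-488 p-rpS6 (Ser235/236) Ab 2 hrs RT, PI counterstain; Acumen 488nm scan; p-S6/PI ratio → % positive cells; PI count = viability.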
The nature of test [7]: Validation screen for small molecules that induce DNA re-replication in MCF 10A normal breast cells (AID 463097). Further: 0% is about no effect; nearly all actives have a fitted effect of over 60% in size. An outline of the steps:
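Image-based qHTS: normal breast cells are incubated with compound for 48 hr, stained with Hoechst, and scanned for total nuclear fluorescence. Compounds raising the fraction of nuclei with elevated DNA content count as re-replication inducers.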

The target of test [8] is Ubiquitin carboxyl-terminal hydrolase 2 (Homo sapiens) (UniProt O75604). Kind of test: qHTS Validation Assay for Inhibitors of Ubiquitin-specific Protease USP2a Using CHOP2 as the Reporter (AID 463106). Further: potency means the concentration at half of the fitted maximal effect. Put shortly: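 Fluorescence read-out at Ex 485nm/Em 531nm after 60min RT, following addition of 25nM Ub-CHOP2 plus 25nM reporter substrate to USP2 core (10nM) pretreated 30min with compound. Data normalized to NEM full inhibition; concentration-response curves fitted.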

Test [9] addresses DNA polymerase III PolC-type (Bacillus subtilis (strain 168)) (UniProt P13267). Nature of the test: qHTS Validation Assay for the Inhibitors of DNA Replication in Gram-Positive Bacteria (AID 485295). Further: potency means the concentration at half of the fitted maximal effect. Put shortly: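 First, compound is mixed with the reconstituted replication complex and held at room temperature. Next, circular single-stranded M13Gori with nucleotides starts synthesis. Finally, PicoGreen in EDTA halts the reaction and stains double-stranded product for fluorescence reading.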

The target of test [10] is Tumor susceptibility gene 101 protein (Homo sapiens) (UniProt Q99816). Kind of test: qHTS Validation Assay for Iinhibitors of HIV-1 Budding by Blocking the Interaction of PTAP/TSG101 (AID 485342; calls by dose curve; further: 0% is about no effect). An outline of the steps: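 Binding of a FITC-tagged PTAP-motif peptide (50 nM) to the Tsg101 binding domain (10 uM) is monitored by fluorescence polarization. Compounds are pin-delivered before peptide addition, and incubation runs 20 min at room temperature.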

In test [11] the target is Beta-2 adrenergic receptor (Homo sapiens) (UniProt P07550). Kind of test: qHTS validation assay of beta-arrestin-biased ligands of beta2-adrenergic receptor (AID 485366). Further: 0% is about no effect. An outline of the steps: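 qHTS, Tango cells, 1500 cells/well, DMEM + 1% FBS. Cpd 18 hr at 37 degrees C. Luciferin/ATP/CoA detection mix, 15 min RT, luminescence read. %Activity from corrected signal; CRC fit, curve class.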

The target of test [12] is ATP-dependent 6-phosphofructokinase (Trypanosoma brucei brucei) (UniProt O15648). Nature of the test: qHTS Validation Assay to Find Inhibitors of T. brucei phosphofructokinase (AID 485368). Further: potency means the concentration at half of the fitted maximal effect. An outline of the steps:
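Luminescent ADP detection measures PFK turnover of fructose-6-phosphate (0.5 mM) with ATP (0.1 mM) at pH 8.0. Reaction runs 45 min at room temperature with 1.25 nM enzyme; inhibitors tested as titrations up to 57 uM.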

Test [13] has as its target Thioredoxin reductase 1, cytoplasmic (Rattus norvegicus) (UniProt O89049). Nature of the test: qHTS Assay for Substrates of Mammalian Selenoprotein Thioredoxin Reductase 1 (TrxR1) (AID 488772).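 Further: 0% is about no effect; a drop in NADPH fluorescence below the no-compound background marks a TrxR1 substrate.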 An outline of the steps: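 In this dual-purpose format, potential substrates are identified from the first fluorescence read after selenite addition, not from the 8-minute delta. Rat enzyme is preincubated with NADPH and then with compound at ~22 deg C.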

The target of test [14] is M-phase phosphoprotein 8 (Homo sapiens) (UniProt Q99549). Kind of test: qHTS Validation Assay for Inhibitors for MPP8 Chromodomain Interactions with Methylated Histone Tails (AID 488949). Further: potency means the concentration at half of the fitted maximal effect; nearly all actives have a fitted effect of over 55% in size. An outline of the steps: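 50 nM MPP8 + 50 nM b-H3K9me3 peptide, PBS pH 7.4/0.01% Tween-20, 30 min RT; + cpd 30 min RT; + AlphaScreen donor/Ni-chelate acceptor beads 10 ug/mL final, 30 min dark; luminescence read.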

In test [15] the target is Chromobox protein homolog 1 (Homo sapiens) (UniProt P83916). Nature of the test: qHTS Validation Assay for Inhibitors of HP1-beta Chromodomain Interactions with Methylated Histone Tails (AID 488953). Further: potency means the concentration at half of the fitted maximal effect; nearly all actives have a fitted effect of over 50% in size. An outline of the steps: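 AlphaScreen proximity signal from streptavidin donor and nickel chelate acceptor beads (final 10 ug/mL) after 30 min dark incubation. Compounds had 30 min at room temperature with preformed complex of 50 nM HP1-beta and 50 nM b-H3(1-18)K9me3 in PBS pH 7.4 with 0.01% Tween-20.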

Test [16] concerns the target Thyrotropin receptor (Homo sapiens) (UniProt P16473). Nature of the test: qHTS Assay for Antagonists of the Thyroid Stimulating Hormone Receptor (AID 488980). Further: 0% is about no effect. Put shortly: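 Readout is cAMP by HTRF competition between cellular cAMP and cAMP-d2 for a cryptate-labelled antibody. Antagonism was assessed in TSHR-transfected HEK293 cells stimulated with 4 nM TSH (EC80, final) in the presence of RO 20-1724.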

The target of test [17] is D(1A) dopamine receptor (Homo sapiens) (UniProt P21728). Kind of test: HTS Assay for Allosteric Agonists of the Human D1 Dopamine Receptor: Primary Screen for Agonists (AID 488981). Further: 0% is about no effect. Put shortly: (§1)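 Tetracycline-induced HEK293 Trex D1 cells with forced coupling to calcium, loaded with no-wash calcium dye; kinetic fluorescence read 180 s after compound addition for agonism, then a further 180 s after an EC20 dopamine challenge for potentiation.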

For test [18] the target is unchanged. Nature of the test: HTS Assay for Allosteric Agonists of the Human D1 Dopamine Receptor: Primary Screen for Potentiators (AID 488982). Further: 0% is about no effect. An outline of the steps:
as §1

For test [19] the target is unchanged. Nature of the test: HTS Assay for Allosteric Agonists of the Human D1 Dopamine Receptor: Primary Screen for Antagonists (AID 488983).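 Further: calcium flux response to an EC80 dopamine challenge measured with no-wash dye; on the % scale 0 is the no-effect control and ±100 the full control effect; nearly all actives have a fitted effect of over 65% in size.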 An outline of the steps: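 Calcium-flux read-out in inducible HEK293 T-REx cells expressing D1, dye-loaded 30–90 min at room temperature. Kinetic reads: 180 s after compound (agonist phase), then 180 s after an EC80 dopamine challenge.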

A short description of test [20]: Validation screen for small molecules that induce genotoxicity in human embryonic kidney (HEK293T) cells expressing luciferase-tagged ELG1 (AID 493106). Further: 0% is about no effect. An outline of the steps: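 ELG1-luciferase reporter readout (ONE-Glo, 30 min, room temperature) after 16 hr compound treatment at 37 °C of HEK293T cells at 2,000 per well. Rising luminescence flags genotoxic stress.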

Test [21] has as its target Thyrotropin-releasing hormone receptor (Homo sapiens) (UniProt P34981). Nature of the test: qHTS for Small Molecule Agonists and Allosteric Enhancers of Human TRH Receptor: Validation Screen for Agonists (AID 493127;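 active means calcium activation more than 3 SD above the typical response in the agonist read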;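 further: intracellular calcium rise by fluo-8 fluorescence before TRH EC20 addition; 0% is about no effect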). Conditions: TRH receptor agonist cell assay; at 2 µM; hits give high values. An outline of the steps:
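Compound-evoked intracellular calcium release in fluo-8-loaded TRHR cells, read kinetically on FDSS (Ex 480/Em 530, 1 s/cycle) after 23 nL pintool transfer. Agonist phase preceded 10 nM TRH EC20 addition.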

In PubChem BioAssay (NCATS) one finds Potency, outcome and activation data, which are given here for one molecule.

“And” between values parts separate entries of the source, which are not always exact repeats. Equal entries are not always repeated. Unmarked numbers belong to inactive results. Inconclusive results are not listed. The source made the active and inactive calls. Unless noted, the call rests on the fitted dose curve; in most records, active means well fitted curve in the direction sought with a large enough effect; inconclusive means small, poorly fitted or top-dose-only effect, or another doubt; inactive means no such curve, though single readings can be large; an effect the other way counts as inactive or inconclusive.

Sequence of D(1A) dopamine receptor (Homo sapiens) (P21728 whole entry, looked up): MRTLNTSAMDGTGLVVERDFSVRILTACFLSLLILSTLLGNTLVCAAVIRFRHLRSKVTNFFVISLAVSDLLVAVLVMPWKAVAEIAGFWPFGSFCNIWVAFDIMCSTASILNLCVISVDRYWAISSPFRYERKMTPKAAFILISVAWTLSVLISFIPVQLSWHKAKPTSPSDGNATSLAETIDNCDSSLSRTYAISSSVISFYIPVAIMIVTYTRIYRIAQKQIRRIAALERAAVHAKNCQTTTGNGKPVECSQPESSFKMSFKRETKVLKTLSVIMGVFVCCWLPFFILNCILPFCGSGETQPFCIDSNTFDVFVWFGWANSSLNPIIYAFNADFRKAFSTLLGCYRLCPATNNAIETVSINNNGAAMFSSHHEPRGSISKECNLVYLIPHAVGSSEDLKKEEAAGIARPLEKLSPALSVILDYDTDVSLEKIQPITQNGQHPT
Sequence of M-phase phosphoprotein 8 (Homo sapiens) (Q99549 whole entry, looked up): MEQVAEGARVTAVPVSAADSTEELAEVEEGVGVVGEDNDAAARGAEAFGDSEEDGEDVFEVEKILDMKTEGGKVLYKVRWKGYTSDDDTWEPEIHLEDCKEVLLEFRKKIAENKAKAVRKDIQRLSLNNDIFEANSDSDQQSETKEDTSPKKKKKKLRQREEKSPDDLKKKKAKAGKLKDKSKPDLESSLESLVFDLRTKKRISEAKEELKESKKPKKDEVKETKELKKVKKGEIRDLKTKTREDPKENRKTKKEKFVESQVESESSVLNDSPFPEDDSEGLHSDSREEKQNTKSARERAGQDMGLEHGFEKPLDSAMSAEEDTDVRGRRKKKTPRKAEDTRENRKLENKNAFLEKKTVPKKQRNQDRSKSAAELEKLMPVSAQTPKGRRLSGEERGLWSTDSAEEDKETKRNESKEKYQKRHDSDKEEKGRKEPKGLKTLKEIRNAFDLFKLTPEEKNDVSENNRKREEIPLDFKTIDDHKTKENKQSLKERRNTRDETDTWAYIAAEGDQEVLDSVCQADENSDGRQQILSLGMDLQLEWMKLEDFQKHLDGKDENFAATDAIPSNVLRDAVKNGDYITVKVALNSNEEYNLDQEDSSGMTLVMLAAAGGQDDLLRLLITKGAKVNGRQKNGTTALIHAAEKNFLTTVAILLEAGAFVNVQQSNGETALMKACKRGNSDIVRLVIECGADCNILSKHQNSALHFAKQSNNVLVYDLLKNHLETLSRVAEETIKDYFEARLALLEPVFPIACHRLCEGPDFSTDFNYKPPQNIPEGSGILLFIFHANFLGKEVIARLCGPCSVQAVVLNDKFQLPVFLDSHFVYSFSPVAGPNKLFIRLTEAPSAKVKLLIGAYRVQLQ
Sequence of Thyrotropin-releasing hormone receptor (Homo sapiens) (P34981 whole entry, looked up): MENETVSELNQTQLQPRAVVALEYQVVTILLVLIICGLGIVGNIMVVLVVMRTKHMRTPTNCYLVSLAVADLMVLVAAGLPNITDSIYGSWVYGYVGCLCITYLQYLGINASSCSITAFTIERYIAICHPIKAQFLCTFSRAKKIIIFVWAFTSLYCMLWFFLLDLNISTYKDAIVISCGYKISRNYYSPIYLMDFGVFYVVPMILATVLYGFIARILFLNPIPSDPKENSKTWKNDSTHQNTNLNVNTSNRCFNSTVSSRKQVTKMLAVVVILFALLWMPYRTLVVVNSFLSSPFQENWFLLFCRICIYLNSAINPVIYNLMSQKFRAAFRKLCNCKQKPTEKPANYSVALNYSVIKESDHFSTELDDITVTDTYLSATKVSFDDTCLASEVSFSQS
Sequence of ATP-dependent 6-phosphofructokinase (Trypanosoma brucei brucei) (O15648 whole entry, looked up): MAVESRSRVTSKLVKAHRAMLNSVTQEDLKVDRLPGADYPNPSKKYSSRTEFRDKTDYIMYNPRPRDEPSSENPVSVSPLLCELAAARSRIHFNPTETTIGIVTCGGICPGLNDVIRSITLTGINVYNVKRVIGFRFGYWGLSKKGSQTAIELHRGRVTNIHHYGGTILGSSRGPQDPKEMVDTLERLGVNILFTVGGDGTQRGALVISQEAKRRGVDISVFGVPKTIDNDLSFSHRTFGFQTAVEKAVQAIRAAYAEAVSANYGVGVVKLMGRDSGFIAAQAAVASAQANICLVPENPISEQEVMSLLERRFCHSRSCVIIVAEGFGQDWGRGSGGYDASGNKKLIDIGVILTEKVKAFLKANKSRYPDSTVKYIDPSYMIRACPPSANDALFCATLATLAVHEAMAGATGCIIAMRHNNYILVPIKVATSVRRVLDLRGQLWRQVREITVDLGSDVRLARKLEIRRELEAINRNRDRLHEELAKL
Sequence of Thioredoxin reductase 1, cytoplasmic (Rattus norvegicus) (O89049 whole entry, looked up): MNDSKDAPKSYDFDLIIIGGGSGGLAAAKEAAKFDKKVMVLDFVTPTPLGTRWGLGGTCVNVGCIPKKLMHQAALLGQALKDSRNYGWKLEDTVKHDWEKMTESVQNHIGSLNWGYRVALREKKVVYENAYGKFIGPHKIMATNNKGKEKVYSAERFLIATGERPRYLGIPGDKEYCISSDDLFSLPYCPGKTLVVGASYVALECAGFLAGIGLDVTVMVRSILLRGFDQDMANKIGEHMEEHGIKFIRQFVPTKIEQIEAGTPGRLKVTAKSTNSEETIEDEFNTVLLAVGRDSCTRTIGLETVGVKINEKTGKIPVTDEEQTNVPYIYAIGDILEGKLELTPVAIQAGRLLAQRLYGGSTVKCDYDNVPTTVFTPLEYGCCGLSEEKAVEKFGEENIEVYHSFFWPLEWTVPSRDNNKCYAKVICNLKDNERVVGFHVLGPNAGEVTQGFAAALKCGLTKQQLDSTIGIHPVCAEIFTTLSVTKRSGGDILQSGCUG
Sequence of RecQ-like DNA helicase BLM (Homo sapiens) (P54132 whole entry, looked up): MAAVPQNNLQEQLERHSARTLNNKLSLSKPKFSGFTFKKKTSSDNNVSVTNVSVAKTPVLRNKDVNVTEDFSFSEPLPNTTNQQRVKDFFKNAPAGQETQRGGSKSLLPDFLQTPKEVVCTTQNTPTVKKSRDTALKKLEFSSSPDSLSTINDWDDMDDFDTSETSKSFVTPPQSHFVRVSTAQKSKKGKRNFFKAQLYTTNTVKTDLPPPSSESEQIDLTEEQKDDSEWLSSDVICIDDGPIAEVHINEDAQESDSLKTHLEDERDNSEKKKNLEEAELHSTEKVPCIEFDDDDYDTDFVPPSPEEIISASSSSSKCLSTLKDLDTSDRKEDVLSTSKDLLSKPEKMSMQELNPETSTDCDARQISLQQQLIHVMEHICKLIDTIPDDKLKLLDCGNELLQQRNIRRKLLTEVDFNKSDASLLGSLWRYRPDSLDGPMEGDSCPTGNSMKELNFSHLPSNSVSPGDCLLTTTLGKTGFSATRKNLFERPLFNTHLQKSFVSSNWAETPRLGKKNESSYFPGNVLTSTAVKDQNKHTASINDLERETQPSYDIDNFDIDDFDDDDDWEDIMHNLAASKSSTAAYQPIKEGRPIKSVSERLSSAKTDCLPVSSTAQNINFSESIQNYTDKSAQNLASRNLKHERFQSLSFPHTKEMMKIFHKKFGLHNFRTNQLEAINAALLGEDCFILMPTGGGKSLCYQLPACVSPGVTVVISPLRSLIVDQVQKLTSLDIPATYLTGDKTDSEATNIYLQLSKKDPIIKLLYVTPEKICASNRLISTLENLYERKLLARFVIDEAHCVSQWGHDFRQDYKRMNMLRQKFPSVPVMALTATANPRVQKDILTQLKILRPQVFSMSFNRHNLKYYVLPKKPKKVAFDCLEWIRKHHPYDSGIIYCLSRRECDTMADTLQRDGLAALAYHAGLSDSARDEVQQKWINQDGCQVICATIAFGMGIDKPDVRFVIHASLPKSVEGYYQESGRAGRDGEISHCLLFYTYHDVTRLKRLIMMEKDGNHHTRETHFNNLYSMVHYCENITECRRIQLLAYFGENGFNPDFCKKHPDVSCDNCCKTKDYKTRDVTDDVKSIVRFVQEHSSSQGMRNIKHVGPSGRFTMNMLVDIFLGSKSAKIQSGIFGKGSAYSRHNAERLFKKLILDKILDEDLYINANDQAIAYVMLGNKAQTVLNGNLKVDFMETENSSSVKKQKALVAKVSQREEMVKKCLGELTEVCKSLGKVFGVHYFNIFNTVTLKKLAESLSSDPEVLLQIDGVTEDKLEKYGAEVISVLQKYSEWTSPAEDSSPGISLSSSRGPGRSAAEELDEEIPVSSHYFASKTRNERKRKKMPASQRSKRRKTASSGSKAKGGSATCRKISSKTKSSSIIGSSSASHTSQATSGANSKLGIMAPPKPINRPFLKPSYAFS
Sequence of Ubiquitin carboxyl-terminal hydrolase 2 (Homo sapiens) (O75604 whole entry, looked up): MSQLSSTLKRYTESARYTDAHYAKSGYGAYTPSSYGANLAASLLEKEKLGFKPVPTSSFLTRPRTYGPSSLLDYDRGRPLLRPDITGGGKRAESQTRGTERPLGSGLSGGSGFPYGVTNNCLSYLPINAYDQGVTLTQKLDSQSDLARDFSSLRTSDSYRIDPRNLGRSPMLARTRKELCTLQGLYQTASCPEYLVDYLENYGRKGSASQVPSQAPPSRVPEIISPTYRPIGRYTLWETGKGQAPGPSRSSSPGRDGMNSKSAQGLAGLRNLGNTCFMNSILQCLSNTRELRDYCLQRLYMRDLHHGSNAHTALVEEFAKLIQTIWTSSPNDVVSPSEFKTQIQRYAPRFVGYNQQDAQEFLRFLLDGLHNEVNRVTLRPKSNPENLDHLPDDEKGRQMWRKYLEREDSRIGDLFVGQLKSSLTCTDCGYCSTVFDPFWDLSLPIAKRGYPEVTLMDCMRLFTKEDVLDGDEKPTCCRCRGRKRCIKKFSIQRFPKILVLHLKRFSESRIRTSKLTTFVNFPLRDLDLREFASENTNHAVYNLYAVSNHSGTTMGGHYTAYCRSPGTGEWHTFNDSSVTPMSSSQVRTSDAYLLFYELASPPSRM
Sequence of Chromobox protein homolog 1 (Homo sapiens) (P83916 whole entry, looked up): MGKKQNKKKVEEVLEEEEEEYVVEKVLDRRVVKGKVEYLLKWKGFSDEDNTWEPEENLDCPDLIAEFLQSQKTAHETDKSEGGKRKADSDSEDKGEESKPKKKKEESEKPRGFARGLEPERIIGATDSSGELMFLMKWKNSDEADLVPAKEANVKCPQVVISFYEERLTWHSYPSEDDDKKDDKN

In the case of `Nc1c(S(=O)(=O)O)cc(Nc2ccc(Nc3nc(Cl)nc(Nc4ccc(S(=O)(=O)O)cc4)n3)c(S(=O)(=O)O)c2)c2c1C(=O)c1ccccc1C2=O`, the Potency in test [1] is 1 µM (active); in test [2], 6.31 µM (active); in test [8], 4.65 µM (active); in test [9] it was 5.32 µM (active); in test [12], 2.39 µM (active); in [14] it was 1.58 µM (active) and 844 nM (active). Moreover, the Potency in test [15] is 1.26 µM (active). The result in [3], in test [4], in test [10], in test [11], in [13] and in test [16] was inactive. The molecule was called inactive in [17], in test [18] and in [19]. Also, the Potency entry in [5], in [6], in test [7] and in test [20] was “inactive” in each case. Further, in test [21], the activation was 1.5%.
